These results are taken from PubChem BioAssay (Tox21).

Values joined by “and” are separate entries in the source; they are usually repeats but may differ in a detail not shown here. Equal entries are not always repeated. Inconclusive results are not listed. Where a structure was tested more than once in an assay, its records may differ in their call. Active and inactive are the calls of the source. Unless noted, the call rests on the fitted dose curve.

For assay [1], the target named is Gonadotropin-releasing hormone receptor (Homo sapiens) (UniProt P30968). As to the kind of experiment: Human gonadotropin-releasing hormone receptor (GnRHR) small molecule agonists, calcium flux assay in GnRHR-HEK293 cells (AID 1920063). Further: nearly all actives have a fitted effect of over 35% in size. Further: potency means the concentration at half of the fitted maximal effect. In a few lines: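 GnRHR-HEK293, 1500 cells/well, 18 h 37 C/5% CO2; Ca dye 1 h 37 C; cpd pinned (DMSO), agonist mode; kinetic FL 480/540, 3 min, 1 s reads; 15 conc, n=3.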

Assay [2] deals with KiSS-1 receptor (Homo sapiens) (UniProt Q969F8). As to the kind of experiment: Human kisspeptin (KISS1R) small molecule agonists, calcium flux assay in KISS1R-HEK293 cells (AID 1920064; active means well fitted activation curve with a large enough effect in the repeat runs; further: potency means the concentration at half of the fitted maximal effect). In a few lines: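 Stable human KISS1R HEK293 line; 18 h plating, 37 C/5% CO2; calcium dye 1 h 37 C; compound pin transfer; kinetic fluorescence Ex/Em 480/540, 3 min.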
Assay [3] in a line: G protein-coupled receptor (GPCR) small molecule agonists, calcium flux assay: HEK293 wild type cell line counter screen (AID 1920065). In a few lines:
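Kinetic fluorescence at Ex/Em 480/540, recorded every second over 3 min, served as the read-out after compound addition. Each compound was tested at 15 concentrations in triplicate on cells pre-loaded with calcium dye for 1 h.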

Assay [4] is described as follows: p53 small molecule agonists, cell-based qHTS assay with human liver microsomes (AID 1963577). In a few lines: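 p53RE-bla reporter cells were pre-incubated 5 h at 37 C, then treated with compounds plus human liver microsomes (0.5 mg/mL final) and NADPH (0.5 mg/mL final) for 16 h at 37 C. Beta-lactamase activity was read by LiveBLAzer fluorescence after 2 h at room temperature.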
On the technique in general: Quantitative high-throughput screening tests each substance at several concentrations.

Assay [5] in a line: p53 small molecule agonists, cell-based qHTS assay with rat liver microsomes (AID 1963578). In a few lines:
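p53RE-bla cells were exposed to compounds together with rat liver microsomes (0.5 mg/mL final) and NADPH (0.5 mg/mL final) for 16 h at 37 C, then read by LiveBLAzer beta-lactamase fluorescence after 2 h at room temperature.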

Assay [6] can be described thus: p53 small molecule agonists, cell-based qHTS assay with human liver microsomes: qHTS cell viability counter screen (AID 1963579). Further: nearly all actives have a fitted effect of over 45% in size. Further: potency means the concentration at half of the fitted maximal effect. The gist of the method: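 p53RE-bla cells (4,000/well) were pre-incubated 5 h at 37 C, then given compounds in DMSO plus human liver microsomes (0.5 mg/mL final) and NADPH (0.5 mg/mL final) for 16 h at 37 C. Viability was read by CellTiter-Glo luminescence.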

The nature of assay [7]: p53 small molecule agonists, cell-based qHTS assay: qHTS cell viability counter screen (AID 1963581). Further: nearly all actives have a fitted effect of over 45% in size. In a few lines: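 HCT-116 p53RE-bla cells, 4,000/well, plated 5 h before compound pin transfer; 16 h at 37 C; bla substrate 2 h RT; then CellTiter-Glo, 30 min RT, luminescence.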
Assay [8] concerns the target 5-hydroxytryptamine receptor 2A (Homo sapiens) (UniProt P28223). As to the kind of experiment: 5-hydroxytryptamine receptor 2A (HTR2A) small molecule antagonists, cell-based qHTS assay (AID 1963586). Further: nearly all actives have a fitted effect of over 45% in size. Further: potency means the concentration at half of the fitted maximal effect. The gist of the method: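 Antagonist-mode intracellular calcium assay: DOI (4 nM) added after 5 min compound pre-incubation at room temperature to dye-loaded HTR2A-CHO cells. Fluorescence followed for 3 min, sampled every second.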

Assay [9] concerns the target Muscarinic acetylcholine receptor M1 (Homo sapiens) (UniProt P11229). As to the kind of experiment: Cholinergic receptor muscarinic 1 (CHRM1) small molecule antagonists, cell-based qHTS assay (AID 1963588). Further: nearly all actives have a fitted effect of over 40% in size. Further: potency means the concentration at half of the fitted maximal effect. The gist of the method:
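CHRM1-CHO calcium-flux assay, antagonist mode. Cells were seeded 18 h, dye-loaded 1 h at 37 C and given compound for 5 min at RT, then acetylcholine was added at 50nM. FDSS fluorescence was read 3 min; 15 concentrations, three runs.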

Assay [10] can be described thus: p53 small molecule agonists, cell-based qHTS assay (AID 1963582; active means well fitted activation curve with a large enough effect in the signal ratio in the repeat runs, not every such curve was filed as active; the % refers to the signal ratio). In a few lines:
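Reporter line: p53RE-bla. Pre-incubation 5 h, 37 C, 5% CO2; compound (DMSO, pin tool) 16 h, 37 C; B/G FRET substrate 2 h RT; fluorescence intensity read.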

In assay [11] the target is Muscarinic acetylcholine receptor M1 (Homo sapiens) (UniProt P11229). As to the kind of experiment: Cholinergic receptor muscarinic 1 (CHRM1) small molecule agonists, cell-based qHTS assay (AID 1963589). Further: nearly all actives have a fitted effect of over 35% in size. The gist of the method: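 Human M1 in stable CHO line; 18 h plating, 1 h dye load 37 C; cpd added (agonist mode); Ca2+ fluorescence kinetic read, 1 s intervals; 15 conc, 3 runs.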

Assay [12] in a line: cAMP Responsive Elements (CRE) small molecule agonists, cell-based qHTS assay (AID 1963590). The gist of the method: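 HEK 293T CRE-bla, 2,000 cells/well, 18 h preincubation 37 C/5% CO2; cpds (DMSO) pinned, 3 h; LiveBLAzer B/G FRET substrate, 2 h RT.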
A short description of assay [13]: cAMP Responsive Elements (CRE) small molecule antagonists, cell-based qHTS assay (AID 1963591; active means well fitted inhibition curve with a large enough effect in the signal ratio in the repeat runs, not every such curve was filed as active; the % refers to the signal ratio). In a few lines: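 Beta-lactamase reporter read by FRET substrate (LiveBLAzer B/G) after 2 h at room temperature. CRE-bla HEK293T cells had received compound plus 0.25 uM (final) NKH477 for 3 h at 37 °C.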
Assay [14] concerns the target Beta-2 adrenergic receptor (Homo sapiens) (UniProt P07550). The assay is described as follows: Adrenergic beta2 receptor (ADRB2) small molecule antagonists, cell-based qHTS assay (AID 1963592). Further: series mostly up to about 92 µM; nearly all actives have a fitted effect of over 50% in size. In a few lines:
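Cells (CHO, stable ADRB2 overexpression) incubated 18-20hr at 37C; compounds added from DMSO; agonist mix (1nM isoproterenol, 100uM IBMX, 25uM Ro-20-1724) added; 0.5hr RT; d2-cAMP and anti-cAMP-cryptate added; 1hr RT; 665/615 nm read.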

In assay [15] the target is D(2) dopamine receptor (Homo sapiens) (UniProt P14416). As to the kind of experiment: Dopamine D2 receptor (DRD2) small molecule agonists, cell-based qHTS assay (AID 1963594). Further: nearly all actives have a fitted effect of over 35% in size. In a few lines:
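HEK293 cells stably expressing DRD2 were cultured 24 h at 37 C, then given Ro20-1724 (0.1 mM final) and compounds for 10 min at room temperature. NKH477 (200nM) was then added for 30 min. cAMP was read by HTRF.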

Assay [16] has the same target. The assay is described as follows: Dopamine D2 receptor (DRD2) small molecule antagonists, cell-based qHTS assay (AID 1963595; active means well fitted inhibition curve with a large enough effect in the signal ratio in the repeat runs, with a control signal flat; the % refers to the signal ratio). The gist of the method:
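Antagonist mode in DRD2-HEK293 cells: after compound addition with 0.1 mM Ro20-1724, cells received quinpirole (12 nM) and NKH477 (200 nM) for 30 min at room temperature; HTRF cAMP read after 1 h detection.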

Assay [17] is described as follows: p53 small molecule agonists, cell-based qHTS assay with rat liver microsomes: qHTS cell viability counter screen (AID 1963580). Further: nearly all actives have a fitted effect of over 45% in size. In a few lines: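 In HCT-116 cells carrying a p53 response element-bla reporter, compounds were metabolically activated in situ by rat liver microsomes with NADPH over 16 h. Cell ATP content then served as the cytotoxicity measure.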

Assay [18] has as its target 5-hydroxytryptamine receptor 2A (Homo sapiens) (UniProt P28223). As to the kind of experiment: 5-hydroxytryptamine receptor 2A (HTR2A) small molecule agonists, cell-based qHTS assay (AID 1963587). Further: nearly all actives have a fitted effect of over 30% in size. Further: potency means the concentration at half of the fitted maximal effect. The gist of the method: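 HTR2A-CHO cells, plated 18 h at 37 C/5% CO2, dye-loaded 1 h at 37 C; compounds in DMSO added by pin tool (agonist mode). Intracellular calcium flux read as kinetic fluorescence on FDSS over 2 min at 1 s intervals.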

Assay [19] can be described thus: Nuclear factor erythroid 2-related factor 2/antioxidant responsive element (Nrf2/ARE) small molecule agonists: luciferase reporter gene qHTS assay in human keratinocytes (AID 1919969). Further: nearly all actives have a fitted effect of over 35% in size. On the technique in general: Reporter assays use an easily measured gene product as a stand-in for the process of interest.

D(2) dopamine receptor (Homo sapiens), sequence (P14416 whole entry, looked up): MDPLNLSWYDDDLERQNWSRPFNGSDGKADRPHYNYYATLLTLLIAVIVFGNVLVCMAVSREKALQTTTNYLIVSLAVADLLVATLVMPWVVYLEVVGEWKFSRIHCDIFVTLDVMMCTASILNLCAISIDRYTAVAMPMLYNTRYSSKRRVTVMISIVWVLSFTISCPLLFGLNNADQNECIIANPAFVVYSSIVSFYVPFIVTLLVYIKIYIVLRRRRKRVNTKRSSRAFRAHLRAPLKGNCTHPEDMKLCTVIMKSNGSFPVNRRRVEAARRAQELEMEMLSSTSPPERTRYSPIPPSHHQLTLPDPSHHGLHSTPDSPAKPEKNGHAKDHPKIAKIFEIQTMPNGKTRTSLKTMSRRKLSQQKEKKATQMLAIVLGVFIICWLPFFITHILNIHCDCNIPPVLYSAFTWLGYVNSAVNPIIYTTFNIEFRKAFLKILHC
Muscarinic acetylcholine receptor M1 (Homo sapiens), sequence (P11229 whole entry, looked up): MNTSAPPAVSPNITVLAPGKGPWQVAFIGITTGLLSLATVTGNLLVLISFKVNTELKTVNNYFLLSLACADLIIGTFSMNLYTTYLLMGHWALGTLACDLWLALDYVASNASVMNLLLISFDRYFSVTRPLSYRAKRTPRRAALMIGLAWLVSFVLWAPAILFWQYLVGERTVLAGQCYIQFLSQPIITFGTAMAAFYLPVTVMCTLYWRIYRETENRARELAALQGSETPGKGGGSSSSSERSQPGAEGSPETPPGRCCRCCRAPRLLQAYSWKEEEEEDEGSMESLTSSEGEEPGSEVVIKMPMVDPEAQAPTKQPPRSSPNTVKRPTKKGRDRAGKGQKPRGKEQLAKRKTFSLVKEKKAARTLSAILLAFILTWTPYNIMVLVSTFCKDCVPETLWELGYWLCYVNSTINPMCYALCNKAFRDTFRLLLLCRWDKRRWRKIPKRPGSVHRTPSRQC
KiSS-1 receptor (Homo sapiens), sequence (Q969F8 whole entry, looked up): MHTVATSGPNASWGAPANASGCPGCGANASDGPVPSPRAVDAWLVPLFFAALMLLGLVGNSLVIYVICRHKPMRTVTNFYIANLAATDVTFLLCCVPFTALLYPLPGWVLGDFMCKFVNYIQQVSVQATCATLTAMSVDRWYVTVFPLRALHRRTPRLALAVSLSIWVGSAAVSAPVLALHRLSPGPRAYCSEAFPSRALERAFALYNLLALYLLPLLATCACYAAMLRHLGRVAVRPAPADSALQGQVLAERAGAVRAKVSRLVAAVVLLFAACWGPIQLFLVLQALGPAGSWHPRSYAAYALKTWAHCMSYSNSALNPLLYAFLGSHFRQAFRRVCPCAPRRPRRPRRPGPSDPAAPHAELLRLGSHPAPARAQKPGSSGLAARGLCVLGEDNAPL
Gonadotropin-releasing hormone receptor (Homo sapiens), sequence (P30968 whole entry, looked up): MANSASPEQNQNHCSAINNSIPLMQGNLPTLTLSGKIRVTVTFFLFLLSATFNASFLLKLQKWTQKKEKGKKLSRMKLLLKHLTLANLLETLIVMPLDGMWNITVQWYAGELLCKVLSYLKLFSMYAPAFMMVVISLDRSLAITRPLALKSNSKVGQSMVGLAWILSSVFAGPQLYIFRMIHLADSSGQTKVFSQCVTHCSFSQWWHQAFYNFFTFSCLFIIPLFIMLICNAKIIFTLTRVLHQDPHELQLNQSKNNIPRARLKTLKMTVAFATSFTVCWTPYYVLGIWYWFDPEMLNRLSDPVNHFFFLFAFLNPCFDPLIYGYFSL
Beta-2 adrenergic receptor (Homo sapiens), sequence (P07550 whole entry, looked up): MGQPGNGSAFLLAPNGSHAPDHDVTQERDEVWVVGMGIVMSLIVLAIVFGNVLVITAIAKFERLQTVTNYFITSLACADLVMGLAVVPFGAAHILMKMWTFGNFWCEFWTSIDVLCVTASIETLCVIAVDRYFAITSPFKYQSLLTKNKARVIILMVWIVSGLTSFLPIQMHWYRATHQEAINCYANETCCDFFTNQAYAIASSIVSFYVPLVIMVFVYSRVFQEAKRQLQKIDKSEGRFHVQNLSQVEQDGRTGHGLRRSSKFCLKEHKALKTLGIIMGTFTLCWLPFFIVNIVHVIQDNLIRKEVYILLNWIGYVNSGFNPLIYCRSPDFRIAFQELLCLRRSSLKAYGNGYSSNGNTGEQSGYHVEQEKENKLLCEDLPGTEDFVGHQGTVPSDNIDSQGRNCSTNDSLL
5-hydroxytryptamine receptor 2A (Homo sapiens), sequence (P28223 whole entry, looked up): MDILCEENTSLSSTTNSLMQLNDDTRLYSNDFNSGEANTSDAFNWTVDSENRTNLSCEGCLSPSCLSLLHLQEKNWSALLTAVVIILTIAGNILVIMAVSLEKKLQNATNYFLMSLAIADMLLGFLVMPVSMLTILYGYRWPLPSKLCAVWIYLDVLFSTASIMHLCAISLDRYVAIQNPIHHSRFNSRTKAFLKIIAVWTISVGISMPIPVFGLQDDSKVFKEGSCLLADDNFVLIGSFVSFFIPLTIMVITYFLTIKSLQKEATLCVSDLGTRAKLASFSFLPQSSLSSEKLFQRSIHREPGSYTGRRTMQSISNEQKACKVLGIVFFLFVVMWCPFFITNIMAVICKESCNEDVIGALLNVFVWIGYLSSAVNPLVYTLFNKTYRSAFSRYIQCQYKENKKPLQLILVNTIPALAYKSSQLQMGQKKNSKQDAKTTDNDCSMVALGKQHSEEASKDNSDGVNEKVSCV

On to `N#CCCC(Br)(C#N)CBr` (centres undefined), for which the results for the Potency in assay [1] and in assay [2] were 38.9 µM (active) and 54.9 µM (active), respectively. In addition, the Potency result in assay [3], in assay [4], in assay [5], in [6], in [7] and in [8] was “inactive” throughout. Also, the Potency result in [9] was “inactive”.
For the compound `CC(C)(C)C(O)C(Oc1ccc(-c2ccccc2)cc1)n1cncn1` (centres undefined), the Potency result in assay [1], in assay [2], in assay [3], in [4], in assay [5] and in [6] was “inactive” in each case. The Potency entry in [7], in [10], in assay [8], in assay [9], in assay [11] and in [12] was “inactive” each time. Also, the Potency result in assay [13], in assay [14], in assay [15] and in assay [16] was “inactive” in each case.
On to `CC(C)(c1cc(Cl)c(O)c(Cl)c1)c1cc(Cl)c(O)c(Cl)c1`, for which the Potency in assay [1] is 38.9 µM (active); in assay [6] it was 40.8 µM (active); in assay [8], “inactive and 13.3 µM (active)”; in [18], 55 µM (active) and 24.5 µM (active); in assay [9], 33.4 µM (active) and inactive. Moreover, the Potency entry in assay [2], in assay [3], in assay [4], in [5], in [17] and in assay [7] was “inactive” each time. Further, the Potency entry in assay [13], in assay [14], in assay [15] and in assay [16] was “inactive” throughout.
Turning to `CCOP(=O)(SC(C)CC)N1CCSC1=O` (centres undefined), the Potency result in [19], in assay [2], in assay [3], in assay [6], in assay [17] and in [7] was “inactive” throughout. Moreover, the Potency entry in assay [8], in assay [18], in assay [9], in [11], in assay [12] and in assay [14] was “inactive” in each case. For the same compound, the Potency entry in [15] and in assay [16] was “inactive” in each case.
For `Oc1ccc(C(=C(Cl)Cl)c2ccc(O)cc2)cc1`, the Potency entry in assay [19], in assay [2], in assay [3], in assay [4], in [5] and in [17] was “inactive” each time. The Potency entry in assay [10], in assay [8], in [11], in [12], in [15] and in [16] was “inactive” in each case. In addition, in assay [6], the Potency was 51.2 µM (active).
`C[As+](C)(C)CC(=O)[O-]`: the Potency result in assay [19], in assay [2], in assay [3], in assay [4], in assay [5] and in assay [6] was “inactive” each time. Moreover, the Potency result in assay [17], in assay [7], in [8], in assay [18], in [9] and in [11] was “inactive” in each case. Moreover, the Potency result in assay [12], in assay [13], in [14], in [15] and in assay [16] was “inactive” in each case.
In the case of `CC(=O)c1cc2c(cc1C)C(C)(C)C(C)CC2(C)C` (centres undefined), the Potency entry in assay [1], in [2], in [3], in assay [4], in assay [5] and in [6] was “inactive” each time. Besides, the Potency result in assay [7], in assay [10], in [8], in assay [18], in assay [9] and in [11] was “inactive” in each case. Further, the Potency result in assay [13], in assay [14] and in [15] was “inactive” throughout.
